Inconclusive results are not listed. A number with no mark means an inactive call. Calls of active or inactive are those of the source. Calls follow the shape of the dose curve; as a rule, active = well fitted curve in the direction sought with a large enough effect; inconclusive = small, poorly fitted or top-dose-only effect, or another doubt; inactive = no such curve, though single readings can be large; an effect the other way counts as inactive or inconclusive.
% is scaled to controls: 0 for no effect and ±100 for the full control effect.

Chain of Ubiquitin carboxyl-terminal hydrolase 1 (Homo sapiens) (O94782 whole entry, looked up): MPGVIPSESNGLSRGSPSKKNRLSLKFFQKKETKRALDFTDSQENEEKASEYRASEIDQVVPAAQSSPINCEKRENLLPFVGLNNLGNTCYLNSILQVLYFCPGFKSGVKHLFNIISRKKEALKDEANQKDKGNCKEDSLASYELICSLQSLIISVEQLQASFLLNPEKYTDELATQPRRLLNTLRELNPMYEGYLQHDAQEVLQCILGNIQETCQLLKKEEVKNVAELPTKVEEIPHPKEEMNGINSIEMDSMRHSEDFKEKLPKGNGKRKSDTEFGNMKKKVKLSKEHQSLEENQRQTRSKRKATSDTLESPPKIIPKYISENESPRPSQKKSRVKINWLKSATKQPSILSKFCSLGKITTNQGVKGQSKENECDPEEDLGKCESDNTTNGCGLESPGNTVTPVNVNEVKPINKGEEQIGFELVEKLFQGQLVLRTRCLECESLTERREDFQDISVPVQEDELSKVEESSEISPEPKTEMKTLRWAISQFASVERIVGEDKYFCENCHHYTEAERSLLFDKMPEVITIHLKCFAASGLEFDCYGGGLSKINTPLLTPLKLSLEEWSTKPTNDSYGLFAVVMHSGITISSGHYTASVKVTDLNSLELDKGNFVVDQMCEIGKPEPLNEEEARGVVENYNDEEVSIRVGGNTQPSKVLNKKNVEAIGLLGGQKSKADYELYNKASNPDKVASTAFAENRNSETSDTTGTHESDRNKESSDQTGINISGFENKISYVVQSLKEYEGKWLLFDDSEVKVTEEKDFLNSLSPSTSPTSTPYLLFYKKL
Chain of ATP-dependent 6-phosphofructokinase (Trypanosoma brucei brucei) (O15648 whole entry, looked up): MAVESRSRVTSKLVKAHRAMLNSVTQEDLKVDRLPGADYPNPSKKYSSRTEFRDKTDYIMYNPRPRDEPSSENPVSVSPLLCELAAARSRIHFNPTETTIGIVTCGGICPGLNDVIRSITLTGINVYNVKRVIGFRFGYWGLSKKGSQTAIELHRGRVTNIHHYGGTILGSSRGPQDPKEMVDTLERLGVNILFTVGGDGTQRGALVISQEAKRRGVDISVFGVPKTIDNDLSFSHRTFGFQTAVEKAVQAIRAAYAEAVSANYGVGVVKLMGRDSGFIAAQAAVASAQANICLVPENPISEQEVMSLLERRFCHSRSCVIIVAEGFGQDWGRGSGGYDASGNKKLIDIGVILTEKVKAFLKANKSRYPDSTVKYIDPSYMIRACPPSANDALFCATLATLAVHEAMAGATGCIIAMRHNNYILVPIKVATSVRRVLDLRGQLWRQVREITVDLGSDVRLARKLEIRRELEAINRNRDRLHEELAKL

One assay addresses ATP-dependent 6-phosphofructokinase (Trypanosoma brucei brucei) (UniProt O15648). The assay can be described thus: qHTS Assay to Find Inhibitors of T. brucei phosphofructokinase: hit validation (AID 492961). The note with it: T. brucei PFK, ADP-Glo luminescence; series mostly up to 51.4 µM; activity change, negative = inhibition: at the top concentration. The method in brief: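 Luminescence from ADP-Glo reports ADP generated as T. brucei PFK (1.25 nM) phosphorylates 0.5 mM fructose-6-phosphate using 0.1 mM ATP. Reactions ran 45 min at room temperature, pH 8.0.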
Consider `CCCCCCCC(=O)OCC(COC(=O)CCCCCCC)OC(=O)CCCCCCC`, for which the “activity change, negative = inhibition” value is 1.27%. On to `CC(=O)Nc1ccc(C(=O)O)cc1`, for which the “activity change, negative = inhibition” value is 11.2%. Consider `CCN(CC)C(=O)c1cccc(C)c1`, for which the “activity change, negative = inhibition” value was 0%. `CCCC(O)C(CC)CO` (centres undefined): the “activity change, negative = inhibition” value was -1.41%.

In a further assay the target is Ubiquitin carboxyl-terminal hydrolase 1 (Homo sapiens) (UniProt O94782). The assay is described as follows: Inhibitors of USP1/UAF1: Pilot qHTS (AID 504865).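 Also: rhodamine fluorescence freed from ubiquitin-rhodamine substrate followed over time; top concentration of the series differs between compounds; nearly all actives have a fitted effect of over 35% in size.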 The note with it: purified USP1/UAF1, Ub-rhodamine cleavage fluorescence; series mostly up to 114 µM; activity change, negative = inhibition: at the top concentration. The method in brief:
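Deubiquitinase activity followed as kinetic rhodamine fluorescence release from 150 nM Ub-Rho. 1 nM USP1/UAF1 with compound, after 15 min room-temperature preincubation, in HEPES pH 7.8 buffer containing TCEP, EDTA, BSA and Tween-20.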
`Cc1ccsc1/C=C/C1=NCCCN1C`: the “activity change, negative = inhibition” value was -5.44%. On the same count and under the same terms, the result for `NS(=O)(=O)c1cc(C2(O)NC(=O)c3ccccc32)ccc1Cl` (centres undefined) reads -8.67%. With `COc1nccnc1NS(=O)(=O)c1ccc(N)cc1`, the “activity change, negative = inhibition” value is 0.411%. As to `C1CCN2C[C@@H]3C[C@@H](CN4CCCC[C@@H]34)[C@H]2C1`, the “activity change, negative = inhibition” value was -4.47%. In the case of `Cc1cccc(Nc2ccccc2C(=O)O)c1C`, the Potency result was “inactive”. `Cc1cc(C)nc(NS(=O)(=O)c2ccc(N)cc2)n1`: the Potency entry was “inactive”. In the case of `NC(=O)NC1NC(=O)NC1=O` (centres undefined), the “activity change, negative = inhibition” value was -1.63%. For the molecule `O=C(O)CCCCC1CCSS1` (centres undefined), the “activity change, negative = inhibition” value is 3.49%. For the molecule `CCCCCCCC(=O)OCC(COC(=O)CCCCCCC)OC(=O)CCCCCCC`, the “activity change, negative = inhibition” value was 0.447%.

For the molecule `CC(=O)Nc1ccc(C(=O)O)cc1`, the “activity change, negative = inhibition” value is -3.23%.

Take `CC(=O)N[C@@H](CC(C)C)C(=O)O`: the “activity change, negative = inhibition” value is -0.611% [at 54.9 µM]. Same read-out and setting: the same measure for `C[n+]1ccccc1/C=N/O`: -4.18%. `Nc1ccc(S(=O)(=O)c2ccc(N)cc2)cc1`: the Potency entry was “inactive”. Still for that read-out and setting: the result for `Cn1c(=O)c2c(ncn2CCO)n(C)c1=O` reads “inactive”.

`C/C=C/C(=O)N(CC)c1ccccc1C`: the “activity change, negative = inhibition” value was -10.2%. On to `O=C(O)c1ccccc1OP(=O)(O)O`, for which the Potency entry is “inactive”.

With `Cc1cc(NC(=O)C2=C(O)c3ccccc3S(=O)(=O)N2C)no1`, the Potency entry was “inactive”. As to `CC1CCc2cc(F)cc3c(=O)c(C(=O)O)cn1c23` (centres undefined), the “activity change, negative = inhibition” value was -1.07%.

For `O=C(Cn1ccnc1[N+](=O)[O-])NCCO`, the Potency entry was “inactive”.

Turning to `CC[N+](CC)(CC(=O)Nc1c(C)cccc1C)Cc1ccccc1`, the “activity change, negative = inhibition” value is 8.46% [at 54.9 µM].

The values above are taken from PubChem BioAssay (NCATS).
